# Measurements as given in the supplement of paper PMC4466140.
# Molecular target: AgAbp1
# Experiment: SPOT peptide array binding signal intensity (averaged, normalized) (arbitrary units (background-subtracted, floor 0; scale differs between SH3 domains)); higher = stronger binding of the SH3 domain to the peptide
# Summary of the method: (§1)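 Four yeast species supplied the SH3 domains, which were expressed as GST fusions in E. coli BL21(DE3) and purified on glutathione Sepharose. Incubation with cellulose membranes carrying synthetic 15-mer peptides, cysteines exchanged for serines, ran overnight at 4°C at 10 μg/ml in TBS-based blocking buffer. Binding signal is reported as normalized, background-subtracted spot intensity averaged over replicates, in arbitrary units not shared between domains.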
row,Binder,SPOT peptide array binding signal intensity
1,PPIPIVPSSPAPPLP,≤ 0

# Molecular target: AgBbc1
# Experiment: as above
# Summary of the method: as §1
row,Binder,SPOT peptide array binding signal intensity
1,PPIPIVPSSPAPPLP,≤ 0

# Molecular target: AgBem1-D1
# Experiment: as above
# Summary of the method: as §1
row,Binder,SPOT peptide array binding signal intensity
1,PPIPIVPSSPAPPLP,≤ 0

# Molecular target: AgBzz1-D1
# Experiment: as above
# Summary of the method: as §1
row,Binder,SPOT peptide array binding signal intensity
1,PPIPIVPSSPAPPLP,28

# Molecular target: AgBzz1-D2
# Experiment: as above
# Summary of the method: as §1
row,Binder,SPOT peptide array binding signal intensity
1,PPIPIVPSSPAPPLP,≤ 0

# Molecular target: AgCyk3
# Experiment: as above
# Summary of the method: as §1
row,Binder,SPOT peptide array binding signal intensity
1,PPIPIVPSSPAPPLP,≤ 0

# Molecular target: AgFus1
# Experiment: as above
# Summary of the method: as §1
row,Binder,SPOT peptide array binding signal intensity
1,PPIPIVPSSPAPPLP,≤ 0

# Molecular target: AgHof1
# Experiment: as above
# Summary of the method: as §1
row,Binder,SPOT peptide array binding signal intensity
1,PPIPIVPSSPAPPLP,≤ 0

# Molecular target: AgHse1
# Experiment: as above
# Summary of the method: as §1
row,Binder,SPOT peptide array binding signal intensity
1,PPIPIVPSSPAPPLP,≤ 0

# Molecular target: AgLsb1
# Experiment: as above
# Summary of the method: as §1
row,Binder,SPOT peptide array binding signal intensity
1,PPIPIVPSSPAPPLP,≤ 0

# Molecular target: AgLsb4
# Experiment: as above
# Summary of the method: as §1
row,Binder,SPOT peptide array binding signal intensity
1,PPIPIVPSSPAPPLP,≤ 0

# Molecular target: AgMyo5
# Experiment: as above
# Summary of the method: as §1
row,Binder,SPOT peptide array binding signal intensity
1,PPIPIVPSSPAPPLP,2150

# Molecular target: AgNbp2
# Experiment: as above
# Summary of the method: as §1
row,Binder,SPOT peptide array binding signal intensity
1,PPIPIVPSSPAPPLP,≤ 0

# Molecular target: AgRvs167
# Experiment: as above
# Summary of the method: as §1
row,Binder,SPOT peptide array binding signal intensity
1,PPIPIVPSSPAPPLP,≤ 0

# Molecular target: AgSho1
# Experiment: as above
# Summary of the method: as §1
row,Binder,SPOT peptide array binding signal intensity
1,PPIPIVPSSPAPPLP,≤ 0

# Molecular target: AgSla1-D1-D2
# Experiment: as above
# Summary of the method: as §1
row,Binder,SPOT peptide array binding signal intensity
1,PPIPIVPSSPAPPLP,≤ 0

# Molecular target: AgSla1-D3
# Experiment: as above
# Summary of the method: as §1
row,Binder,SPOT peptide array binding signal intensity
1,PPIPIVPSSPAPPLP,≤ 0

# Molecular target: CaAbp1-D1
# Experiment: as above
# Summary of the method: as §1
row,Binder,SPOT peptide array binding signal intensity
1,PPIPIVPSSPAPPLP,≤ 0

# Molecular target: CaAbp1-D2
# Experiment: as above
# Summary of the method: as §1
row,Binder,SPOT peptide array binding signal intensity
1,PPIPIVPSSPAPPLP,≤ 0

# Molecular target: CaBbc1
# Experiment: as above
# Summary of the method: as §1
row,Binder,SPOT peptide array binding signal intensity
1,PPIPIVPSSPAPPLP,0.5

# Molecular target: CaBem1-D1
# Experiment: as above
# Summary of the method: as §1
row,Binder,SPOT peptide array binding signal intensity
1,PPIPIVPSSPAPPLP,≤ 0

# Molecular target: CaBzz1-D1
# Experiment: as above
# Summary of the method: as §1
row,Binder,SPOT peptide array binding signal intensity
1,PPIPIVPSSPAPPLP,≤ 0

# Molecular target: CaBzz1-D2
# Experiment: as above
# Summary of the method: as §1
row,Binder,SPOT peptide array binding signal intensity
1,PPIPIVPSSPAPPLP,≤ 0

# Molecular target: CaCyk3
# Experiment: as above
# Summary of the method: as §1
row,Binder,SPOT peptide array binding signal intensity
1,PPIPIVPSSPAPPLP,≤ 0

# Molecular target: CaFus1
# Experiment: as above
# Summary of the method: as §1
row,Binder,SPOT peptide array binding signal intensity
1,PPIPIVPSSPAPPLP,≤ 0

# Molecular target: CaHof1
# Experiment: as above
# Summary of the method: as §1
row,Binder,SPOT peptide array binding signal intensity
1,PPIPIVPSSPAPPLP,≤ 0

# Molecular target: CaHse1
# Experiment: as above
# Summary of the method: as §1
row,Binder,SPOT peptide array binding signal intensity
1,PPIPIVPSSPAPPLP,≤ 0

# Molecular target: CaLsb1
# Experiment: as above
# Summary of the method: as §1
row,Binder,SPOT peptide array binding signal intensity
1,PPIPIVPSSPAPPLP,≤ 0

# Molecular target: CaLsb4
# Experiment: as above
# Summary of the method: as §1
row,Binder,SPOT peptide array binding signal intensity
1,PPIPIVPSSPAPPLP,≤ 0

# Molecular target: CaMyo5
# Experiment: as above
# Summary of the method: as §1
row,Binder,SPOT peptide array binding signal intensity
1,PPIPIVPSSPAPPLP,833

# Molecular target: CaNbp2
# Experiment: as above
# Summary of the method: as §1
row,Binder,SPOT peptide array binding signal intensity
1,PPIPIVPSSPAPPLP,47.5

# Molecular target: CaRvs167
# Experiment: as above
# Summary of the method: as §1
row,Binder,SPOT peptide array binding signal intensity
1,PPIPIVPSSPAPPLP,≤ 0

# Molecular target: CaRvs167-3
# Experiment: as above
# Summary of the method: as §1
row,Binder,SPOT peptide array binding signal intensity
1,PPIPIVPSSPAPPLP,≤ 0

# Molecular target: CaSho1
# Experiment: as above
# Summary of the method: as §1
row,Binder,SPOT peptide array binding signal intensity
1,PPIPIVPSSPAPPLP,≤ 0

# Molecular target: CaSla1-D1-D2
# Experiment: as above
# Summary of the method: as §1
row,Binder,SPOT peptide array binding signal intensity
1,PPIPIVPSSPAPPLP,≤ 0

# Molecular target: CaSla1-D3
# Experiment: as above
# Summary of the method: as §1
row,Binder,SPOT peptide array binding signal intensity
1,PPIPIVPSSPAPPLP,≤ 0

# Molecular target: ScAbp1
# Experiment: as above
# Summary of the method: as §1
row,Binder,SPOT peptide array binding signal intensity
1,PPIPIVPSSPAPPLP,≤ 0

# Molecular target: ScBbc1
# Experiment: as above
# Summary of the method: as §1
row,Binder,SPOT peptide array binding signal intensity
1,PPIPIVPSSPAPPLP,≤ 0

# Molecular target: ScBem1-D1
# Experiment: as above
# Summary of the method: as §1
row,Binder,SPOT peptide array binding signal intensity
1,PPIPIVPSSPAPPLP,≤ 0

# Molecular target: ScBzz1-D1
# Experiment: as above
# Summary of the method: as §1
row,Binder,SPOT peptide array binding signal intensity
1,PPIPIVPSSPAPPLP,≤ 0

# Molecular target: ScBzz1-D2
# Experiment: as above
# Summary of the method: as §1
row,Binder,SPOT peptide array binding signal intensity
1,PPIPIVPSSPAPPLP,≤ 0

# Molecular target: ScCyk3
# Experiment: as above
# Summary of the method: as §1
row,Binder,SPOT peptide array binding signal intensity
1,PPIPIVPSSPAPPLP,≤ 0

# Molecular target: ScFus1
# Experiment: as above
# Summary of the method: as §1
row,Binder,SPOT peptide array binding signal intensity
1,PPIPIVPSSPAPPLP,≤ 0

# Molecular target: ScHof1
# Experiment: as above
# Summary of the method: as §1
row,Binder,SPOT peptide array binding signal intensity
1,PPIPIVPSSPAPPLP,1.5

# Molecular target: ScHse1
# Experiment: as above
# Summary of the method: as §1
row,Binder,SPOT peptide array binding signal intensity
1,PPIPIVPSSPAPPLP,≤ 0

# Molecular target: ScLsb1
# Experiment: as above
# Summary of the method: as §1
row,Binder,SPOT peptide array binding signal intensity
1,PPIPIVPSSPAPPLP,≤ 0

# Molecular target: ScLsb2
# Experiment: as above
# Summary of the method: as §1
row,Binder,SPOT peptide array binding signal intensity
1,PPIPIVPSSPAPPLP,≤ 0

# Molecular target: ScLsb3
# Experiment: as above
# Summary of the method: as §1
row,Binder,SPOT peptide array binding signal intensity
1,PPIPIVPSSPAPPLP,≤ 0

# Molecular target: ScLsb4
# Experiment: as above
# Summary of the method: as §1
row,Binder,SPOT peptide array binding signal intensity
1,PPIPIVPSSPAPPLP,≤ 0

# Molecular target: ScMyo3
# Experiment: as above
# Summary of the method: as §1
row,Binder,SPOT peptide array binding signal intensity
1,PPIPIVPSSPAPPLP,2260

# Molecular target: ScMyo5
# Experiment: as above
# Summary of the method: as §1
row,Binder,SPOT peptide array binding signal intensity
1,PPIPIVPSSPAPPLP,1940

# Molecular target: ScNbp2
# Experiment: as above
# Summary of the method: as §1
row,Binder,SPOT peptide array binding signal intensity
1,PPIPIVPSSPAPPLP,≤ 0

# Molecular target: ScPex13
# Experiment: as above
# Summary of the method: as §1
row,Binder,SPOT peptide array binding signal intensity
1,PPIPIVPSSPAPPLP,≤ 0

# Molecular target: ScRvs167
# Experiment: as above
# Summary of the method: as §1
row,Binder,SPOT peptide array binding signal intensity
1,PPIPIVPSSPAPPLP,≤ 0

# Molecular target: ScSho1
# Experiment: as above
# Summary of the method: as §1
row,Binder,SPOT peptide array binding signal intensity
1,PPIPIVPSSPAPPLP,≤ 0

# Molecular target: ScSla1-D1-D2
# Experiment: as above
# Summary of the method: as §1
row,Binder,SPOT peptide array binding signal intensity
1,PPIPIVPSSPAPPLP,≤ 0

# Molecular target: ScSla1-D3
# Experiment: as above
# Summary of the method: as §1
row,Binder,SPOT peptide array binding signal intensity
1,PPIPIVPSSPAPPLP,0.25

# Molecular target: SpAbp1-D1
# Experiment: as above
# Summary of the method: as §1
row,Binder,SPOT peptide array binding signal intensity
1,PPIPIVPSSPAPPLP,≤ 0

# Molecular target: SpBbc1
# Experiment: as above
# Summary of the method: as §1
row,Binder,SPOT peptide array binding signal intensity
1,PPIPIVPSSPAPPLP,3.5

# Molecular target: SpBzz1-D1
# Experiment: as above
# Summary of the method: as §1
row,Binder,SPOT peptide array binding signal intensity
1,PPIPIVPSSPAPPLP,≤ 0

# Molecular target: SpBzz1-D2
# Experiment: as above
# Summary of the method: as §1
row,Binder,SPOT peptide array binding signal intensity
1,PPIPIVPSSPAPPLP,≤ 0

# Molecular target: SpCyk3
# Experiment: as above
# Summary of the method: as §1
row,Binder,SPOT peptide array binding signal intensity
1,PPIPIVPSSPAPPLP,≤ 0

# Molecular target: SpHof1
# Experiment: as above
# Summary of the method: as §1
row,Binder,SPOT peptide array binding signal intensity
1,PPIPIVPSSPAPPLP,≤ 0

# Molecular target: SpHof1-2
# Experiment: as above
# Summary of the method: as §1
row,Binder,SPOT peptide array binding signal intensity
1,PPIPIVPSSPAPPLP,≤ 0

# Molecular target: SpHof1-3
# Experiment: as above
# Summary of the method: as §1
row,Binder,SPOT peptide array binding signal intensity
1,PPIPIVPSSPAPPLP,≤ 0

# Molecular target: SpHse1
# Experiment: as above
# Summary of the method: as §1
row,Binder,SPOT peptide array binding signal intensity
1,PPIPIVPSSPAPPLP,26.8

# Molecular target: SpLsb1
# Experiment: as above
# Summary of the method: as §1
row,Binder,SPOT peptide array binding signal intensity
1,PPIPIVPSSPAPPLP,≤ 0

# Molecular target: SpLsb4
# Experiment: as above
# Summary of the method: as §1
row,Binder,SPOT peptide array binding signal intensity
1,PPIPIVPSSPAPPLP,≤ 0

# Molecular target: SpMyo1
# Experiment: as above
# Summary of the method: as §1
row,Binder,SPOT peptide array binding signal intensity
1,PPIPIVPSSPAPPLP,1080

# Molecular target: SpNbp2
# Experiment: as above
# Summary of the method: as §1
row,Binder,SPOT peptide array binding signal intensity
1,PPIPIVPSSPAPPLP,≤ 0

# Molecular target: SpPex13
# Experiment: as above
# Summary of the method: as §1
row,Binder,SPOT peptide array binding signal intensity
1,PPIPIVPSSPAPPLP,≤ 0

# Molecular target: SpRvs167
# Experiment: as above
# Summary of the method: as §1
row,Binder,SPOT peptide array binding signal intensity
1,PPIPIVPSSPAPPLP,≤ 0

# Molecular target: SpSla1-D1-D2
# Experiment: as above
# Summary of the method: as §1
row,Binder,SPOT peptide array binding signal intensity
1,PPIPIVPSSPAPPLP,≤ 0

# Molecular target: SpSla1-D3
# Experiment: as above
# Summary of the method: as §1
row,Binder,SPOT peptide array binding signal intensity
1,PPIPIVPSSPAPPLP,≤ 0
